Test results taken from PubChem BioAssay.
Activity calls are given as the source filed them.

Legend:
[1] = compound effects on lung adenocarcinoma cell viability – A549, calcein-AM fluorescence, 48 h, basal, profiling panel (AID 1162); conditions: higher = more signal
[2] = compound effects on differentiated 3T3-L1 adipocyte viability – cell-based, 3T3-L1 adipocytes, calcein-AM fluorescence, 48 h, basal, profiling panel (AID 1163); conditions: 3T3-L1 adipocytes viability, higher = more signal
[3] = compound effects on hepatocellular carcinoma cell viability – HepG2, calcein-AM fluorescence, 48 h, basal, profiling panel (AID 1164); conditions: higher = more signal
[4] = compound effects on multiple myeloma cell viability – MM1S, calcein-AM fluorescence, 48 h, basal, profiling panel (AID 1165); conditions: higher = more signal
[5] = calcein-AM signal in unstimulated myeloma cells – cell-based, calcein-AM fluorescence, 48 h, PK04 Diversity Set, profiling panel (AID 1166); conditions: RPMI8226 myeloma viability, higher = more signal;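 further: cells grown under basal conditions without added stimulus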
[6] = JC-1 mitochondrial signal, unstimulated HepG2 cells – cell-based, JC-1 fluorescence, 24 h, 100 nL compound, profiling panel (AID 1167); conditions: HepG2 mitochondrial potential, higher = more signal
[7] = JC-1 mitochondrial signal, unstimulated adipocytes – cell-based, JC-1 fluorescence, 3T3-L1 adipocytes, 24 h, 100 nL compound, profiling panel (AID 1168); conditions: JC-1 mitochondrial fluorescence, higher = more signal, called active from +8 up or from −8 down
[8] = JC-1 mitochondrial signal, unstimulated myeloma cells – cell-based, JC-1 fluorescence, RPMI8226, 24 h, 100 nL compound, profiling panel (AID 1169); conditions: JC-1 mitochondrial potential fluorescence, higher = more signal
[9] = JC-1 mitochondrial signal, unstimulated MM1S myeloma – cell-based, JC-1 fluorescence, 24 h, 100 nL compound, profiling panel (AID 1170); conditions: MM1S mitochondrial potential, higher = more signal
[10] = resazurin metabolic signal in A549 cells – cell-based, resazurin fluorescence, 24 h, PK04 Diversity Set, profiling panel (AID 1171); conditions: A549 viability, higher = more signal, called active from +8 up or from −8 down
Further: test concentration not given here.

Structure (SMILES) | z-score [1] | z-score [2] | z-score [3] | z-score [4] | z-score [5] | z-score [6] | z-score [7] | z-score [8] | z-score [9] | z-score [10]
CCOC(=O)C1=C[C@@H](C(C)(C)C)N(S(=O)(=O)c2ccc(C)cc2)[C@H]1c1ccc(F)cc1 | -1.5 | 0.131 | -1.71 | -1.55 | -3 | 4.5 | -0.43 (inactive) | -1.03 | -0.781 | 0.627 (inactive)
COC(=O)[C@@]1(CCC(=O)OC(C)(C)C)N=C(c2ccc(OCCCO)cc2)O[C@H]1c1ccccc1N=[N+]=[N-] | -1.99 | 1.12 | -1.92 | -3.6 | -3.93 | -0.429 | 0.581 (inactive) | -1 | -2.34 | -2.08 (inactive)
CC(C)CNC(=O)[C@@]1(Cc2ccccc2I)c2ccccc2C(=O)N(C2CCCCC2)[C@H]1c1ccc(CO)cc1 | -0.175 | -0.316 | -0.762 | -1.45 | -2.39 | -0.396 | -0.485 (inactive) | -0.594 | -0.213 | 0.623 (inactive)
COC(=O)C(CC#Cc1ccc2c(c1)[C@]1(C(=O)N2)[C@H](C(=O)Nc2nc3ccccc3s2)[C@H]2C(=O)O[C@H](c3ccccc3)[C@H](c3ccccc3)N2[C@@H]1c1ccc(O)cc1)C(=O)OC | 0.567 | 0.823 | 1.49 | -1.15 | -3.43 | -2.74 | -0.383 (inactive) | -1.31 | -0.561 | 0.502 (inactive)
COCCOC(=O)N1C(=O)[C@@]2(c3cc(C#CCC(C(=O)OC)C(=O)OC)ccc31)[C@H](C(=O)N1CCN(c3ncccn3)CC1)[C@H]1C(=O)O[C@H](c3ccccc3)[C@H](c3ccccc3)N1[C@@H]2c1ccccc1OCCO | 0.0182 | 0.462 | -0.481 | -0.748 | 0.297 | 1.37 | 1.39 (inactive) | -0.182 | -1.2 | -0.174 (inactive)
COc1ccc(C#Cc2ccc3c(c2)[C@]2(C(=O)N3)[C@H](C(=O)NC[C@H](O)c3ccccc3)[C@H]3C(=O)O[C@H](c4ccccc4)[C@H](c4ccccc4)N3[C@@H]2c2ccc(O)cc2)cc1 | 0.0902 | -0.753 | -0.0809 | -3.27 | -4.13 | -1.93 | -0.523 (inactive) | -1.11 | -1.57 | -0.226 (inactive)
COC(=O)c1c(CC[C@@H](CO)NC(=O)NCCn2cc(C3(O)CCCC3)nn2)oc(C(C)=O)c1C(=O)OC | -0.298 | 0.154 | 0.122 | 0.454 | 0.206 | -0.0184 | -0.543 (inactive) | 0.586 | -0.152 | -0.957 (inactive)
COC(=O)[C@@]1(Cc2ccc(F)cc2)[C@H]2c3cc(C(=O)N(C)C)n(Cc4cc(F)c(F)c(F)c4)c3C[C@H]2CN1C(=O)c1ccccc1 | -0.917 | -0.147 | 0.178 | -0.711 | -1.93 | 0.345 | -1.26 (inactive) | -0.803 | -1.75 | -2.68 (inactive)
COC(=O)C(CC#Cc1ccc2c(c1)[C@]1(C(=O)N2)[C@H](c2ccc(OCCO)cc2)N2[C@H](c3ccccc3)[C@H](c3ccccc3)OC(=O)[C@H]2[C@@H]1C(=O)N1CCc2cc(OC)c(OC)cc2C1)C(=O)OC | 0.442 | 1.16 | 0.578 | -0.952 | -0.578 | -0.156 | -0.0627 (inactive) | -0.929 | -1.11 | 0.161 (inactive)
COc1ccc([C@H]2OC[C@@H]3C[C@@H](Cc4ccccc4)C(=O)N32)cc1 | -0.706 | 0.0138 | 0.305 | -2.13 | 0.215 | -0.478 | -0.0784 (inactive) | 0.183 | -0.0676 | 0.194 (inactive)
C=C(/C(=C/C[C@H](OC(C)=O)c1ccccc1OCCO)c1cnc2ccccc2c1)C(C)C | 0.689 | -0.665 | 0.218 | -3.32 | -2.23 | 0.469 | -1.34 (inactive) | 0.251 | -0.685 | -0.0361 (inactive)
[N-]=[N+]=Nc1ccccc1[C@@H]1OC(c2ccc(OCCCO)cc2)=N[C@]1(Cc1ccccc1)C(=O)N1CCOCC1 | -0.539 | -1.63 | -0.404 | -3 | -4.17 | 0.593 | 2.15 (inactive) | -1.21 | -1.09 | -1.56 (inactive)
COc1cc2c(cc1OC)CN(C(=O)[C@H]1[C@@H]3C(=O)O[C@@H](c4ccccc4)[C@@H](c4ccccc4)N3[C@@H](c3ccc(O)cc3)[C@]13C(=O)Nc1ccccc13)CC2 | -0.214 | -0.843 | 0.394 | -0.723 | -1.47 | -1.2 | 0.977 (inactive) | -0.542 | -0.594 | -0.0574 (inactive)
COc1ccc(C(=O)Nc2ccc(CN3C(=O)[C@]4(O[C@H](CCO)[C@@H]([Si](C)(C)c5ccc(OC)cc5)[C@@H]4C)c4ccccc43)cc2)cc1 | -3.8 | -0.0656 | -4.64 | -2.62 | -4.35 | -2.72 | 1.36 (inactive) | -1.06 | -2.28 | -3.79 (inactive)
C=CCOC(=O)[C@@H]1[C@H]2C(=O)O[C@H](c3ccccc3)[C@H](c3ccccc3)N2[C@H](c2ccc(OCCOC(=O)[C@@H]3C[C@@H]4C(=O)NCC(=O)N4[C@@H]3c3ccc(O)cc3)cc2)[C@@]12C(=O)Nc1ccc(I)cc12 | -0.814 | 0.198 | -0.207 | -0.647 | -0.319 | -2.11 | -0.444 (inactive) | -0.972 | -0.919 | 0.994 (inactive)
CC(C)[Si](C#Cc1ccc(Oc2ccccc2)cc1)(O[Si](C#Cc1ccc(Oc2ccccc2)cc1)(C(C)C)C(C)C)C(C)C | 0.271 | 0.587 | -0.377 | -1.58 | -0.743 | -0.683 | 0.733 (inactive) | 0.0384 | -0.00729 | 0.162 (inactive)
CN(C)CCCCCCNC(=O)[C@H]1C[C@H]2C(=O)N3CCC[C@H]3C(=O)N2[C@H]1c1ccc(O)cc1 | -0.79 | 0.627 | -0.952 | -0.567 | -0.554 | 0.661 | 0.597 (inactive) | 0.262 | 0.538 | -0.636 (inactive)
C=CC1(C(=O)OC)CC=C(C(=O)OC)CC1 (stereo not given) | 0.211 | 0.0237 | -0.287 | 0.835 | -0.0765 | 1.27 | 0.562 (inactive) | -0.093 | -1.42 | 0.45 (inactive)
CC(C)C(=C=CC[C@H](O)c1ccc(OCCO)cc1)CCO | 0.421 | 0.799 | 0.101 | -3.35 | -2.14 | -1.55 | -0.722 (inactive) | -0.881 | -0.0147 | 1.05 (inactive)
O=C1C2C=CC(C(O)c3cccc4ccccc34)N(Nc3ccccc3F)C2C(=O)N1c1ccccc1 (stereo not given) | -1.05 | -1.47 | -0.231 | 0.121 | -0.345 | -1.86 | -0.794 (inactive) | 0.355 | -1.68 | -0.232 (inactive)
COc1cc(Br)cc(C(O)C2C=CC3C(=O)N(C)C(=O)C3N2N2CCCCC2)c1OC (stereo not given) | -1.12 | -0.456 | -0.315 | -1.68 | -0.18 | -1.05 | -0.535 (inactive) | 0.672 | -0.129 | -0.318 (inactive)
CC(C)NC(=O)[C@@H]1c2ccccc2C(=O)N(C2Cc3ccccc3C2)[C@H]1c1ccc(CO)cc1 | 1.54 | -0.27 | 1.22 | 0.543 | 0.982 | 3.83 | 0.976 (inactive) | 0.459 | -0.096 | 1.81 (inactive)
Cc1ccc(N2C(=O)c3ccccc3[C@@H](C(=O)NC3CC3)[C@@H]2c2ccc(CO)cc2)nc1 | -0.684 | 0.516 | -0.774 | 0.0291 | -2.27 | -0.0756 | -0.289 (inactive) | 0.755 | -0.446 | 0.771 (inactive)
COC(=O)[C@@]1(Cc2ccc(F)cc2)[C@H]2c3cc(C(=O)N(C)C)n(Cc4ccc(Cl)c(C(F)(F)F)c4)c3C[C@H]2CN1C(=O)c1ccccc1 | -1.16 | -0.207 | -1.04 | -2.26 | -4.06 | 1.96 | -1.47 (inactive) | -0.854 | -1.54 | -1.27 (inactive)
CCC(CC)C(O)C1C=CC2C(=O)NC(=O)C2N1Nc1ccc(Cl)cc1Cl (stereo not given) | -1.36 | -0.326 | -0.751 | -1.38 | -0.82 | -2.18 | -0.446 (inactive) | -0.661 | -0.246 | -0.929 (inactive)
NC(=O)NCC#Cc1ccc2c(c1)[C@]1(C(=O)N2)[C@H](C(=O)Nc2nc3ccccc3s2)[C@H]2C(=O)O[C@H](c3ccccc3)[C@H](c3ccccc3)N2[C@@H]1c1ccccc1OCCO | -0.38 | 2.01 | 0.374 | -0.513 | -1.12 | -3.23 | 2.92 (inactive) | -0.517 | -0.815 | 0.28 (inactive)
CCCC[C@@H]1C[C@H]1[C@@H](NC(=O)C(C)(C)C)c1ccc(C(F)(F)F)cc1 | -1.63 | 0.434 | -1.6 | -2.43 | -3.05 | -0.754 | -1.64 (inactive) | -0.204 | -1.8 | 0.419 (inactive)
COc1ccc(CCNC(=O)[C@@H]2c3ccccc3C(=O)N(Cc3ccccc3Cl)[C@H]2c2ccc(CO)cc2)cc1 | 1.37 | 0.789 | 0.332 | -0.897 | -0.474 | 1.64 | 0.716 (inactive) | -0.0929 | 1.42 | 1.22 (inactive)
CC(C)(C)OC(=O)CC[C@]1(C(=O)N2CCOCC2)N=C(c2ccc(OCCCO)cc2)O[C@H]1c1ccccc1N=[N+]=[N-] | 0.901 | 0.232 | 0.556 | -0.474 | -0.337 | 1.27 | 3.46 (inactive) | -0.252 | 0.103 | 1.03 (inactive)
O=C1C[C@@](C(=O)NC2CC2)(c2ccc([N+](=O)[O-])cc2)[C@@H](c2ccc(CO)cc2I)N1C1CCCCC1 | 0.147 | -0.536 | 0.522 | -1.77 | -1.17 | 0.575 | -0.604 (inactive) | -0.36 | -0.993 | 0.0067 (inactive)
